# According to the supplement of paper PMC10981050:
# Where “and” joins values, the source holds several entries; their conditions need not be identical. Equal values may be shown once.
# How the values were obtained:
# Experiment in all cases: cell viability relative to vehicle control; higher = less cytotoxic
# Details in all cases: 10 µM
# K562 = system: K562
# Procedure, shortened: (§1)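 Mutant clones made by CRISPR editing and their isogenic wild-type counterparts, from four leukaemia lines, were exposed to a single 10 µM dose of each library compound for 48 h. The supernatant was then removed and CellTiter-Glo luminescence was read. Viability was reported as percent of the on-plate vehicle control.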
# MARIMO = system: MARIMO
# Procedure, shortened: as §1
# MOLM14 = system: MOLM14
# Procedure, shortened: as §1
# OCI-AML2 = system: OCI-AML2
# Procedure, shortened: as §1
Compound,cell viability (K562; SRSF2 genotype: SRSF2 P95H/wt),cell viability (K562; SRSF2 genotype: SRSF2 wt/wt) [%],cell viability (MARIMO; SRSF2 genotype: SRSF2 P95H/wt) [%],cell viability (MARIMO; SRSF2 genotype: SRSF2 wt/wt) [%],cell viability (MOLM14; SRSF2 genotype: SRSF2 P95H/wt) [%],cell viability (MOLM14; SRSF2 genotype: SRSF2 wt/wt) [%],cell viability (OCI-AML2; SRSF2 genotype: P95H/wt) [%],cell viability (OCI-AML2; SRSF2 genotype: wt/wt) [%]
Cc1cc(=O)oc2ccc(O)cc12 [6-Hydroxy-4-methylcoumarin],111% and 101%,107,107,97,101,103,96,104
CC(C)OC(=O)[C@H](C)N[P@](=O)(OC[C@H]1O[C@@H](n2ccc(=O)[nH]c2=O)[C@](C)(F)[C@@H]1O)Oc1ccccc1 [Sofosbuvir(PSI-7977)],103% and 102%,95.8,98.3,111,102,107,94,107
O=C(CCCCCCC(=O)N/N=C/c1ccc(N(c2ccccc2)c2ccccc2)cc1)NO,38.5% and 60.9%,54.6,65.8,18.7,1.58,1.31,0.64,1.98
Cc1ccc(C(C)C)c(O)c1 [Thymol],96.2% and 91.7%,99,97.9,102,97.1,105,98.3,101
FC(F)(F)Oc1ccc2nc(-c3ccc(OCCOCCOc4ccc(-c5nc6ccc(OC(F)(F)F)cc6[nH]5)nc4)cn3)[nH]c2c1,52.4% and 53%,56.4,26.9,39.3,50.4,41.3,18.4,24.8
COc1ccc2cc1Oc1ccc(cc1)C[C@H]1c3cc(c(OC)cc3CCN1C)Oc1c(O)c(OC)cc3c1[C@H](C2)N(C)CC3 [Fangchinoline],5.78% and 5.22%,5.07,12.1,1.57,0.48,0.53,0.4,0.56
O=[N+]([O-])c1ccc(S(=O)(=O)N2CCN(c3ccnc4cc(Cl)ccc34)CC2)c([N+](=O)[O-])c1,69.2% and 80.5%,71.8,27.1,30.7,2.07,22.7,0.47,0.54
CCS(=O)(=O)N1CC(CC#N)(n2cc(-c3ncnc4[nH]ccc34)cn2)C1,110% and 106%,108,111,115,106,109,84.7,92.9
C=C1C[C@@]23CC[C@H]4[C@@](C)(CCC[C@@]4(C)C(=O)O[C@@H]4O[C@H](CO)[C@@H](O)[C@H](O)[C@H]4O)[C@@H]2CC[C@]1(O[C@@H]1O[C@H](CO)[C@@H](O)[C@H](O)[C@H]1O[C@@H]1O[C@H](CO)[C@@H](O)[C@H](O)[C@H]1O)C3 [Stevioside],113% and 107%,113,111,97.4,112,112,108,106
Cc1cc2c(s1)Nc1ccccc1N=C2N1CCN(C)CC1 [Olanzapine (Zyprexa)],95.8% and 89.5%,90.7,92.5,102,93.8,95.8,81.7,92.2
COc1cc(Nc2ncc(F)c(Nc3ccc4c(n3)N(COP(=O)(O)O)C(=O)C(C)(C)O4)n2)cc(OC)c1OC,97.6% and 98.5%,97.5,107,114,8.88,11.4,26.3,37
C[N+]12CCc3cc4c(cc3C1(O)Cc1ccc3c(c1C2)OCO3)OCO4 (stereo not given) [Hydroprotopine],94.4% and 93.5%,89.5,84.6,91.9,91.2,98.8,96.3,99
"O=C(CCCCCCC(=O)Nc1ccccc1)NO [Vorinostat (SAHA, MK0683)]",1.62% and 17.9%,10.1,4.92,8.5,0.83,0.28,1.15,4.64
O=C(/C=C/c1ccc(O[C@@H]2O[C@H](CO)[C@@H](O)[C@H](O)[C@H]2O)cc1)c1ccc(O)cc1O [Isoliquiritin],96.8% and 98%,105,103,97.6,69.7,87.6,111,107
CC(C)c1ccc(C=O)cc1 [4-Isopropylbenzaldehyde],94.1% and 90.8%,92.4,94.5,99.9,86.2,94.9,89.9,93.4
COc1ccc(C(=O)C(=O)c2ccc(OC)cc2)cc1,104% and 97.9%,104,95.5,105,100,106,94.5,90.8
CN1CCC(COc2cnc(-c3cccc(Cn4nc(-c5cccc(C#N)c5)ccc4=O)c3)nc2)CC1,30.9% and 26.1%,30.5,61.7,63.6,55.6,47.5,49.2,52.8
COc1ccc(/C=C/c2cc(O)cc(O)c2)cc1O [Rhapontigenin],95.7% and 103%,105,101,97.9,119,109,94.2,86.2
Nc1ccn([C@@H]2O[C@H](CO)[C@@H](O)C2(F)F)c(=O)n1 [Gemcitabine (Gemzar)],89% and 104%,101,21.3,24.4,4.86,1.1,7.55,8.99
O=C(Nc1cccnc1)N1CCC(Cc2cccc(Oc3ccc(C(F)(F)F)cn3)c2)CC1,42% and 43.6%,44.4,43.6,35.1,51.2,28.9,38.3,27.1
